The source of these data is ChEMBL document CHEMBL3988442, “University of Dundee, Small-Polar-MMV Screening Library” (2021).

Common to all, as to parameters: scale not given: direction of the effect not stated beside the values
In test [1] the target is Protein translocase subunit SecA (Escherichia coli (strain K12)) (UniProt P10408). Put plainly: Assay to Identify E. coli SecA ATPase Inhibitors. It is filed as functional. As to conditions: 30 µM.
The target in test [2] is T1, Ubiquitin-activating enzyme e1, putative (Leishmania donovani (strain BPK282A1)) (UniProt E9BSI1).
T1 sequence (whole entry): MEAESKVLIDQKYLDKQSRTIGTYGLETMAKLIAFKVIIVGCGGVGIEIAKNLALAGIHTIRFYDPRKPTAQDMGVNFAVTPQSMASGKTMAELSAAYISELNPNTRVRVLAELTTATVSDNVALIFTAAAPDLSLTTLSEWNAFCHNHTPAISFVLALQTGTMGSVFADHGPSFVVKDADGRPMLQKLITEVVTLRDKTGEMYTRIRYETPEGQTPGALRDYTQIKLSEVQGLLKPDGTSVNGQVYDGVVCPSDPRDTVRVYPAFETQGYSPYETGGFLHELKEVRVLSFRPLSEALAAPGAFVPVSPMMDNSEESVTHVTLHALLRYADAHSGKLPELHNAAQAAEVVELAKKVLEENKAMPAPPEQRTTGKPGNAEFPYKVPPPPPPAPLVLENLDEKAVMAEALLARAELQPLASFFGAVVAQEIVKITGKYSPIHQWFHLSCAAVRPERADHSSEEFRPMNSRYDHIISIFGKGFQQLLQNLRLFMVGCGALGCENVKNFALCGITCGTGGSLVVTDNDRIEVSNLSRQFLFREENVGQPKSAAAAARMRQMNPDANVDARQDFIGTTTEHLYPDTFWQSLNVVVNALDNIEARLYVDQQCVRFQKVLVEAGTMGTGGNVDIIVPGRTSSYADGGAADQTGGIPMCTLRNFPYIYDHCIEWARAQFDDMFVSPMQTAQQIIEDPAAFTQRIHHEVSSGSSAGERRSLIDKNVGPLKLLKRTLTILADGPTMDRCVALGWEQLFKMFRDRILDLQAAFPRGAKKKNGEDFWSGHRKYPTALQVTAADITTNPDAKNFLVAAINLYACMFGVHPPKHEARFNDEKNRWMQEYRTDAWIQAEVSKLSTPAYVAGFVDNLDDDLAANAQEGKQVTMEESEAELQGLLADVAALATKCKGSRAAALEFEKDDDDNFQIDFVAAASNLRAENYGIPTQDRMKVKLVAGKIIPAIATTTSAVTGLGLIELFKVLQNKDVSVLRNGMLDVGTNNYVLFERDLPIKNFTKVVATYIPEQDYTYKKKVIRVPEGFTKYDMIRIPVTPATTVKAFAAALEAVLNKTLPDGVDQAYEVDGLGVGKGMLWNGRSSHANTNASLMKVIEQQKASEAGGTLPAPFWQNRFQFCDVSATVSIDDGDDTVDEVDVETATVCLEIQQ
Put plainly: Leishmania donovani Ubiquitin Activating Enzyme (LdE1). As to conditions: 30 µM. It is filed as functional.

For test [3], the target named is AMP-activated protein kinase, AMPK (Homo sapiens) (UniProt P54646+O43741+P54619+Q9UGJ0+Q9Y478+Q13131+Q9UGI9). Put plainly: AMP-dependent Kinase enzyme assay. An in vitro enzyme assay that detects ADP turnover that is directly proportional to AMPK activity. This uses naive AMPK that is activated during the assay with MK-8722. It is filed as functional. As to conditions: 30 µM.

Test [4] deals with Sialic acid-binding Ig-like lectin 9 (Homo sapiens) (UniProt Q9Y336). Put plainly: Hs-Siglec9 ALPHAscreen SOP 20170721. Particulars: 10 µM.
Sequence of Sialic acid-binding Ig-like lectin 9 (Homo sapiens) (Q9Y336 whole entry): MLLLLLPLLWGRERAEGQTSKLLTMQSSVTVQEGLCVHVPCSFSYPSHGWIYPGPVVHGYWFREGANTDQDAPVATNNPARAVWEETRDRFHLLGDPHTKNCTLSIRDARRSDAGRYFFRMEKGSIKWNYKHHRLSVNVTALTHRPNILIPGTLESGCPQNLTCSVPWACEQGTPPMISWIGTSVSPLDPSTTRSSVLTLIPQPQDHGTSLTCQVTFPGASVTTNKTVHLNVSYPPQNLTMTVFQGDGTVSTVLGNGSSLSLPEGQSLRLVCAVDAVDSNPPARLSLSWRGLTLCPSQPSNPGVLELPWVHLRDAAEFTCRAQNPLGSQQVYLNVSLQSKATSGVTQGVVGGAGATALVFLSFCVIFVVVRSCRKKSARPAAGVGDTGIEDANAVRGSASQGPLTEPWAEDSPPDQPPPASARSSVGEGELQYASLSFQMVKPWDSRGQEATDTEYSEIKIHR
Test [5] concerns Trypanosoma cruzi. Put plainly: Trypanosoma cruzi phosphomannomutase and mannose-1-phosphate guanylyltransferase assay. Format: functional. Particulars: 10 µM.
Test [6] concerns the target T2, Arginase-2, mitochondrial (Homo sapiens) (UniProt P78540).
T2 sequence (whole entry): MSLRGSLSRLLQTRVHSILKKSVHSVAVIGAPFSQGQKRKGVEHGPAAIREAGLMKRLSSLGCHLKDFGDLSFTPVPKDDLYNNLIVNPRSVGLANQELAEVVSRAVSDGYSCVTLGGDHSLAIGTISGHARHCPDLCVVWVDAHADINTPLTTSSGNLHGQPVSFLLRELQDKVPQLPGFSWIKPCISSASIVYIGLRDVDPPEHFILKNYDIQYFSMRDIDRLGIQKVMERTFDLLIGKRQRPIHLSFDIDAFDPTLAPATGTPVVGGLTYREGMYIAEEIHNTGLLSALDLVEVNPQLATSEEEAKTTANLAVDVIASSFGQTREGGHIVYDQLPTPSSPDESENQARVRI
Nature of the test: in vitro enzyme assay to detect the production of urea directly proportional to the activity of Arginase II. Note: in the data most compounds retested in dose-response had high values. It is filed as functional. Particulars: 33.3 µM.

In test [7] the target is T3, Proteasome subunit beta (Trypanosoma cruzi) (UniProt O96673).
T3 sequence (whole entry): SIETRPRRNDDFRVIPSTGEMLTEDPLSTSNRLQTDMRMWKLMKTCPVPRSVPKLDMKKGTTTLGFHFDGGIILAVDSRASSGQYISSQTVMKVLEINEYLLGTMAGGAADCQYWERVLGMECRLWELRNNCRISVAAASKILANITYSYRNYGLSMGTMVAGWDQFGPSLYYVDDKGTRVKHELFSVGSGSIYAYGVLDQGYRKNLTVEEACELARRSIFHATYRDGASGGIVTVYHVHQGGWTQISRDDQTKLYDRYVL
Put plainly: Trypanosoma cruzi proteasome chymotrypsin-like activity (TcProtChymo) assay. Note: in the data most compounds retested in dose-response had high values. It is filed as functional. As to conditions: 9.37 µM.

The species named for test [8] is Homo sapiens. Nature of the test: To identify inhibition of the IFN signalling (Jak-Stat) pathway via expression of an eGFP reporter gene under the control of an IFN-stimulated response element (ISRE) containing MxA promoter. It is filed as functional. As to conditions: 30 µM.
Test [9] has as its target T4, Tyrosyl-tRNA synthetase, putative (Trypanosoma cruzi (strain CL Brener)) (UniProt Q4DSP6).
T4 sequence (whole entry): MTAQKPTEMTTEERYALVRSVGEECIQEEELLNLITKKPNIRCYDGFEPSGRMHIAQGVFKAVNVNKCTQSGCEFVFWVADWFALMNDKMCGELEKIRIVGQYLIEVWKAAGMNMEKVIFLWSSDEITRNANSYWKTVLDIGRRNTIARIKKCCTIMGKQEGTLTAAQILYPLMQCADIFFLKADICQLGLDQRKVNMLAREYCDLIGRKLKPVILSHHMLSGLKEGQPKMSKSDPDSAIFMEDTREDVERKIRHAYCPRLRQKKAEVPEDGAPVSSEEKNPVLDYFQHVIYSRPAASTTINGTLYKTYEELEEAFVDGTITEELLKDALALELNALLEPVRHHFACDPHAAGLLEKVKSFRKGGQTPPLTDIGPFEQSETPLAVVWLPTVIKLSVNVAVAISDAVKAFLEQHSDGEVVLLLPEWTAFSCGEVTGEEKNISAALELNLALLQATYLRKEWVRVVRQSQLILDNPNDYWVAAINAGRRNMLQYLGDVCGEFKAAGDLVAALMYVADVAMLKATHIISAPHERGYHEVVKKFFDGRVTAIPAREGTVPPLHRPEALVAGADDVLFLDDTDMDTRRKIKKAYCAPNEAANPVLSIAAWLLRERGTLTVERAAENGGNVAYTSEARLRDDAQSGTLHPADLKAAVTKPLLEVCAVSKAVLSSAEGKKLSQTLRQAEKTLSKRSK
Put plainly: Trypanosoma cruzi tyrosyl tRNA synthetase (TcYRS) _High Tyrosine SOP. Note: in the data most compounds retested in dose-response had high values. Format: functional. Particulars: 30 µM.

In test [10] the target is T4, Tyrosyl-tRNA synthetase, putative (Trypanosoma cruzi (strain CL Brener)). Put plainly: Trypanosoma cruzi tyrosyl tRNA synthetase (TcYRS) SOP. As to conditions: 30 µM. It is filed as functional.
The target in test [11] is Chromo domain-containing protein 1 (Saccharomyces cerevisiae (strain ATCC 204508 / S288c) (Baker's yeast)) (UniProt P32657). Nature of the test: ScCHD-1 Enzyme Inhibition Assay. Note: in the data most compounds retested in dose-response had high values. As to conditions: 30 µM. Format: functional.
Sequence of Chromo domain-containing protein 1 (Saccharomyces cerevisiae (strain ATCC 204508 / S288c) (Baker's yeast)) (P32657 whole entry, the tested form may be a part): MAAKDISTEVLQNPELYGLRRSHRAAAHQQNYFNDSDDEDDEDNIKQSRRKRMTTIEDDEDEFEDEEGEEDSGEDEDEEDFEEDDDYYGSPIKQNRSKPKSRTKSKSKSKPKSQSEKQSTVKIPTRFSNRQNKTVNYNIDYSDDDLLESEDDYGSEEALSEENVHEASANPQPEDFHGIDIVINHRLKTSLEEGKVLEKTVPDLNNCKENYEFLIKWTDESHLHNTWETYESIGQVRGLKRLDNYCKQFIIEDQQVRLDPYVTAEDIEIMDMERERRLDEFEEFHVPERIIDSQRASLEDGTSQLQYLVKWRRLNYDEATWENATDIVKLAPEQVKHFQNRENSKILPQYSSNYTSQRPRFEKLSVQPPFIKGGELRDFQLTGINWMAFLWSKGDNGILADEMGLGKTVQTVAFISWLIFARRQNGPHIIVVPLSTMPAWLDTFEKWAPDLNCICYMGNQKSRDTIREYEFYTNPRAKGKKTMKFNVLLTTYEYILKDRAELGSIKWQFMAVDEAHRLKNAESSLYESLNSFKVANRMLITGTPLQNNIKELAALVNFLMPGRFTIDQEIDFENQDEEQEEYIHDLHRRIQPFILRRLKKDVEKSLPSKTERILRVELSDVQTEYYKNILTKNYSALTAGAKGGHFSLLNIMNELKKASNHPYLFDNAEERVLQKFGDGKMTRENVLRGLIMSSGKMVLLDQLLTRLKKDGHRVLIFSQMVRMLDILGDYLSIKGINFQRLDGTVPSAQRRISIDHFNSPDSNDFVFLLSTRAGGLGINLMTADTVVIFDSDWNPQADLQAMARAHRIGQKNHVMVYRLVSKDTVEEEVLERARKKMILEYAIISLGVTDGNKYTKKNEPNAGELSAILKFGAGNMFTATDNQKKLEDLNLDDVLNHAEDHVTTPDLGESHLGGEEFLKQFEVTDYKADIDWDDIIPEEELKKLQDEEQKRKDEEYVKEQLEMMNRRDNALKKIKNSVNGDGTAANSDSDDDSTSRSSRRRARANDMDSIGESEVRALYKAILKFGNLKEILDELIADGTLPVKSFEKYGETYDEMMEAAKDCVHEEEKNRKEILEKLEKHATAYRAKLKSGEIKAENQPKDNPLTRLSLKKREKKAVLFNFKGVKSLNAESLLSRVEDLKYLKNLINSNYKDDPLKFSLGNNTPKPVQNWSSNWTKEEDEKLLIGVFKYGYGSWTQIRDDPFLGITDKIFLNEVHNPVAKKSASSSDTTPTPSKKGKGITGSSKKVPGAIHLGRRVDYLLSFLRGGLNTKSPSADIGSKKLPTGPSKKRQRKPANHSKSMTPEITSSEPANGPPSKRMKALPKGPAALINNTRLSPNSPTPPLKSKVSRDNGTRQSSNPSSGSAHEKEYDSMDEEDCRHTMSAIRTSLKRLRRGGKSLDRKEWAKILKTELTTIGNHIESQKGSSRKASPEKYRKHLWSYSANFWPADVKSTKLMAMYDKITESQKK

For some of these results: Entries with a potency or affinity are not part of this list.

Sequence of Protein translocase subunit SecA (Escherichia coli (strain K12)) (P10408 whole entry): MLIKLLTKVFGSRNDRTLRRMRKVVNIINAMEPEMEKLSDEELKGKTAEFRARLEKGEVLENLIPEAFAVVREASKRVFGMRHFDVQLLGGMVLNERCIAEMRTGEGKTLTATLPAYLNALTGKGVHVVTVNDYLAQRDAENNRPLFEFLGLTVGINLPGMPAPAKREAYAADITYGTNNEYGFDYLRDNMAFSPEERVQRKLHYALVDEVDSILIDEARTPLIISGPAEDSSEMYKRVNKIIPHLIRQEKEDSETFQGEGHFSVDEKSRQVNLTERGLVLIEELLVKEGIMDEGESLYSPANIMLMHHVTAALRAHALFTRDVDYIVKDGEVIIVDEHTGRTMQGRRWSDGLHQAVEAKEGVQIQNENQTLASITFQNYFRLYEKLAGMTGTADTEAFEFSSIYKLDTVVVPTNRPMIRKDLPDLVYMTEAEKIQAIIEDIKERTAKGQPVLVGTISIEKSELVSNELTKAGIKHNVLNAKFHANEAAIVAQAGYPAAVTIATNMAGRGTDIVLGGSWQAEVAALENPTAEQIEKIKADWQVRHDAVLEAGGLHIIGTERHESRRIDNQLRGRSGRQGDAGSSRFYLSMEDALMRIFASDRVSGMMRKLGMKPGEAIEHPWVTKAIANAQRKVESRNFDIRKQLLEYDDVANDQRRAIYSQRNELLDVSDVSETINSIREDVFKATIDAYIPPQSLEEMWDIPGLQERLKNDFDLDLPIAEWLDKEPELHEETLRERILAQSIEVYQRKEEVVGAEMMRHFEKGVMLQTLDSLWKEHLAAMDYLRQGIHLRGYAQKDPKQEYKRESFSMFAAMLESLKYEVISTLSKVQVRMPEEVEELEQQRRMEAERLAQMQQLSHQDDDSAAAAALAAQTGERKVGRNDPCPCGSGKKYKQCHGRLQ

On to `CCC1=N[C@@]2(CC[C@@H]3CN(C(=O)Nc4ccc(F)cc4)C[C@@H]32)C(=O)N1`, for which the Percent Effect in test [1] is -5.91%; in [2], 5.41%; in test [3] it was -0.761%; in test [4], -2.41%; in test [5], 7.42%; in test [6] it was -2.5%. In addition, the Percent Effect is 13.1% in test [7]; -26.3% in test [8]; 7.92% in [9]; 8.54% in test [10]; -6.29% in [11].
Consider `O=C(c1ccc(=O)[nH]n1)N1CC(c2nc(Cc3ccccc3)no2)C1`, for which the Percent Effect in test [1] is -2.52%; in [2], 8.22%; in test [3], -1.62%; in [4], 7.99%; in [5], 3.33%; in test [6], 20.9%. Besides, the Percent Effect in test [7] was 14.4%; in [8] it was 0.0834%; in [9], 6.45%; in [10], 20%; in test [11] it was -5.6%.
In the case of `Cc1csc(N2CCN(CC(=O)Nc3nncs3)CC2C)n1` (stereo not drawn), the Percent Effect was -3.67% in test [1]; 0% in [2]; -9.26% in test [3]; 8.6% in test [4]; -0.836% in test [5]; -3.88% in [6]. In addition, the Percent Effect in [7] was 5.92%; in test [8] it was 9.1%; in test [9], 3.96%; in [10], -1.22%; in [11], 10.3%.
Regarding `CN(CCNC(=O)Nc1ccncc1)C1CCCCC1`, the Percent Effect is -4.37% in test [1]; 21.6% in [2]; -4.55% in test [3]; 6.96% in test [4]; 8.21% in test [5]; -0.401% in test [6]. In addition, the Percent Effect in test [7] is 16.6%; in test [8], 8.26%; in test [9], 5.42%; in test [10], 23.5%; in [11], -11%.
Regarding `CC(C)Cc1noc(CN2CCCC(Cn3cncn3)C2)n1` (stereo not drawn), the Percent Effect in test [1] was -4.29%; in [2], 16.2%; in test [3], -4.96%; in test [4], 16.6%; in test [5], 3.25%; in test [6], 2.03%. In addition, the Percent Effect in test [7] is 7%; in test [8], 13.5%; in test [9], 11.9%; in test [10], 28.1%; in [11] it was -7.85%.
Consider `Cc1c(C)n(-c2ccccn2)c2nc3c(c(N)c12)CCCC3`, for which the Percent Effect in test [1] was -1.37%; in test [2], -14.7%; in [3], 7.92%; in [4] it was 7.22%; in test [5], -3.34%; in test [6], -10%. Also, the Percent Effect in [7] is 25.1%; in test [8] it was 5.7%; in test [9], 1.06%; in [10] it was -51.3%; in test [11], -7.7%.
Consider `Cc1cc(C)c2cc(CNCC3CCCO3)c3nn(C)c(=O)n3c2c1` (stereo not drawn), for which the Percent Effect is -1.56% in test [1]; 9.46% in test [2]; 5.25% in test [3]; 0.0533% in test [4]; 2.17% in test [5]; -1.62% in [6]. The Percent Effect in test [7] is 7.96%; in test [8], 27%; in [9] it was 2.15%; in test [10], 9.09%; in test [11], -28.2%.
On to `O=C(NCc1ccco1)[C@H]1C[C@H]2OCC[C@H]2N(S(=O)(=O)C2CC2)C1`, for which the Percent Effect was -3.9% in test [1]; 8% in test [2]; -0.23% in test [3]; 14.7% in test [4]; -2.7% in test [5]; -26.7% in test [6]. Moreover, the Percent Effect in test [7] was 8.38%; in test [8], -14%; in test [9], -1.04%; in test [10], 15%; in test [11] it was -8.9%.
